Source: PubChem BioAssay
This is one part of a sample in which hits are shown more often than they occur.
DUSP3 inh: VHR1 phosphatase inhibitors, primary screen, biochemical, colorimetric, HTS; recombinant VHR phosphatase, colorimetric substrate read-out; inhibition, % at 20 µM; actives 0.7% (n = 50,000); in the data active = inhibition above about 60%
Target sequence (P51452 whole entry, looked up): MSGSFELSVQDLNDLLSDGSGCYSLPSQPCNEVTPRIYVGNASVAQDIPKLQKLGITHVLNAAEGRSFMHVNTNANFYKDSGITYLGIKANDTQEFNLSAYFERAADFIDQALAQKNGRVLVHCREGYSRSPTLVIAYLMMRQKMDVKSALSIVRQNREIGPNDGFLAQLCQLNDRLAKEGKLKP
The depositor's hits bear a star.

SMILES	DUSP3 inh
O=C(O)C(Cc1ccccc1)N1C(=O)/C(=C/c2cccc3ccccc23)SC1=S (centres undefined)	-13
N#Cc1c(N)sc2c1CCN(Cc1ccccc1)C2	102*
Cn1c(=O)c2c([nH]c(=S)n2Cc2ccc(Cl)c(Cl)c2)n(C)c1=O	114*
O=C1C=CC(=O)N1c1ccccc1N1C(=O)C=CC1=O	84*
Cc1ccc(OCC(=O)Nc2nc(-c3ccccc3)cs2)cc1C	93*
O=C(O)c1cc(-c2cccc([N+](=O)[O-])c2)nc2ccccc12	-13
CC(=O)C1=C(O)C(=O)N(CC2CCCO2)C1c1ccc2c(c1)OCO2 (centres undefined)	-7
COc1ccc(-c2cc(C(=O)NCCc3ccccc3)c3ccccc3n2)c(OC)c1	102*
Cc1ccc(OCC(=O)NNC(=O)c2cccc(O)c2)c(C)c1	-2
Cc1ccc(S(=O)(=O)Oc2ccc(/C=C3\SC(N)=NC3=O)cc2Br)cc1	0
O=C(O)C1C2C=CC(C3CC23)C1C(=O)Nc1ccccc1Cl (centres undefined)	-3
COC(=O)c1ccc(NC(=O)c2c(Cl)cccc2Cl)cc1	1
O=c1c2c3c(sc2ncn1/N=C/c1cccs1)CCCC3	-30
Cc1ccc(S(=O)(=O)N(CC(=O)NC2CCCC2)Cc2ccccc2)cc1	-12
CC1=C(C(=O)OCc2ccccc2)C(c2c(F)cccc2Cl)CC(=O)N1 (centres undefined)	112*
Oc1ccc2ccccc2c1/C=N/Nc1ncc(Br)cn1	-24
Cc1ccc(OCC(=O)N/N=C\c2ccncc2)cc1	-30
Cc1cccc(NC(=O)c2cc(-c3cccs3)nc3ccccc23)c1	-11
CCOc1ccccc1NC(=O)CN(c1ccc(Br)cc1)S(C)(=O)=O	5
Cc1cc(OCCCCCCN2CCCC2)cc(C)c1Cl	-10
COc1cccc(-c2cc(C(=O)Nc3nn[nH]n3)c3ccccc3n2)c1	-11
Cc1cc(C(=O)O)ccc1-n1c(C)ccc1C	58
O=C1/C(=C/c2ccc(Cl)cc2)SC(=S)N1CCc1ccccc1	-11
O=C(O)c1ccc(/C=C2\SC(=S)N(C(Cc3ccccc3)C(=O)O)C2=O)cc1 (centres undefined)	-13
Cn1/c(=N/N=C/c2ccncc2)sc2ccccc21	0
SMILES	DUSP3 inh
COC(=O)C1=NN(C(=O)c2ccc([N+](=O)[O-])cc2)C(O)(c2ccccc2)C1 (centres undefined)	20
O=C(CCc1ccccc1)Nc1cc([N+](=O)[O-])ccc1F	-11
Cc1nc2cc(N=Cc3ccc(Br)cc3)ccc2n1C	-15
O=C1N=c2ccccc2=C1c1sc(=S)n(Cc2ccco2)c1O	5
CC1=C(C(=O)OCCc2ccccc2)C(c2ccccc2OC(C)C)CC(=O)N1 (centres undefined)	-5
O=c1oc2cc(OCc3ccccc3F)ccc2c2c1CCCC2	-10
CCOc1cccc(/C=C2/SC(=S)NC2=O)c1O	-1
CCC1CCc2c(sc(NC(=O)c3ccc(Br)o3)c2C(=O)OC)C1 (centres undefined)	-14
O=C1CC(c2ccccc2)CC2=C1C(c1ccco1)Nc1ccccc1N2 (centres undefined)	7
COC(=O)c1c(-c2ccc(C(C)(C)C)cc2)csc1N	95*
Cc1cccc(NC(=O)C2C3C=CC(C4CC34)C2C(=O)O)c1C (centres undefined)	100*
CC(C)(C)C1CCc2c(sc3ncn4c(=S)[nH]nc4c23)C1 (centres undefined)	-12
O=C1NN(c2ccccc2)C(=O)/C1=C/c1ccco1	9
Cn1c(-c2ccc(-c3nc4cnccc4n3C)cc2)nc2cnccc21	71*
CC(=O)Oc1ccccc1N1C(=O)c2ccc(-c3nc4ccccc4c(=O)o3)cc2C1=O	-2
CCN1C(=O)C(=Cc2cccn2-c2ccc([N+](=O)[O-])cc2)C(=O)N(CC)C1=S	73*
O=C(NCc1ccco1)c1cc2c(ccc3ccccc32)oc1=O	3
Cc1ccc(C)n1-c1ccc(Cl)c(C(=O)O)c1	-6
O=C(NCCc1ccccc1)C1CC(=O)N(c2ccc(Br)cc2)C1 (centres undefined)	1
Cc1ccc(C)n1-c1ccc(C(=O)NN)c(Cl)c1	90*
CC(=O)C1=C(C)NC(C)=C(C(C)=O)C1c1ccc(-c2ccccc2[N+](=O)[O-])o1	-61
Clc1ccccc1CSc1nnnn1-c1ccccc1	-4
CCC(Oc1ccccc1)C(=O)Nc1ccc(F)c([N+](=O)[O-])c1 (centres undefined)	-1
COc1cc(C(=O)Nc2cccc(S(N)(=O)=O)c2)cc(OC)c1OC	1
Cc1ccc(NCC(=O)N/N=C\C=C\c2ccco2)cc1	4
SMILES	DUSP3 inh
Cc1ccc(C)n1-c1ccc(O)c(C(=O)O)c1	2
COc1ccc(-c2cc(C(=O)N3CCC(Cc4ccccc4)CC3)c3ccccc3n2)c(OC)c1	12
Cc1ccc(C(C)C)c(OCC(=O)N/N=C/c2cc(I)cc(I)c2O)c1	-6
Cc1ccc(-n2nc3cc(C)c(NC(=O)c4cc(Cl)ccc4Cl)cc3n2)cc1	-28
COc1ccc(OC)c(C2=C/C(=C/c3cc(OC)c(OC)c(OC)c3)C(=O)O2)c1	-10
Cc1cc(OCC(=O)NCCc2ccccc2)ccc1Cl	5
CCN1C(=O)/C(=C/c2cccc(OC)c2OC)C(=O)NC1=S	24
COc1ccc(OC)c(/C=C2\C(=O)N(c3ccc(S(N)(=O)=O)cc3)N=C2C)c1	7
CCC(=O)N1c2ccccc2NC2=C(C(=O)CC(c3ccc(OC)cc3)C2)C1c1ccccc1 (centres undefined)	-6
Cc1ccc([N+](=O)[O-])cc1-c1ccc(/C=C2/C(=O)NN(c3ccc(Cl)cc3)C2=O)o1	74*
CCOc1ccc(-c2nc3sc4c(c3c(=O)[nH]2)CCCC4)cc1OCC	-1
CCN1C(=O)/C(=C/c2cccn2C)C(=O)NC1=S	66*
CC(=O)Nc1nonc1-c1nc2ccccc2n1Cc1ccc(C(C)(C)C)cc1	-11
COc1cc(N2Cc3ccc(OC)c(OC)c3C2=O)cc(OC)c1OC	-12
O=C(NCc1ccccc1)c1ccc(S(=O)(=O)c2ccccc2)cc1	1
O=C(/C=C/c1ccc(-c2ccccc2[N+](=O)[O-])o1)Nc1ccc(O)c(-c2nc3ccccc3o2)c1	-10
O=C1NN(c2ccccc2)C(=O)/C1=C/c1ccc(-c2cccc([N+](=O)[O-])c2)o1	-1
COc1ccccc1NC(=O)c1c(N)sc2c1CCC2	-11
Cc1ccc(N2NC(=O)/C(=C/c3ccc(C)c([N+](=O)[O-])c3)C2=O)cc1Cl	-13
O=C1NC(=S)N(c2ccccc2)C(=O)/C1=C/c1cc(Cl)cc(Cl)c1O	18
C=CCN(CC=C)Cn1[nH]c(=O)ccc1=O	-20
O=C(N/N=C/c1cc(Br)ccc1O)c1cc(C2CC2)[nH]n1	-5
COc1ccc2c(=O)c(-c3ccccc3OC)coc2c1	11
O=[N+]([O-])c1ccc(/C(=N/O)c2ccncc2)cc1	0
Cc1ccn2c(-c3csc(Nc4cccc(O)c4)n3)c(C)nc2c1	67*
CC(=O)Nc1ccc2c(c1)C1C=CCC1C(C(=O)O)N2 (centres undefined)	-2
Cc1ccc(C2Nc3ccc(C(=O)c4ccccc4)cc3NC3=C2C(=O)CCC3)o1 (centres undefined)	101*
COc1ccc(-c2cc(C(=O)NCCc3ccc(OC)c(OC)c3)c3ccccc3n2)c(OC)c1	-41
